Laboratory results from PubChem BioAssay (Tox21).
Records with an inconclusive call do not appear. Calls of active or inactive are those of the source. Calls follow the shape of the dose curve; as a rule, active = well fitted cell-killing curve with a large enough effect in the repeat runs; inconclusive = weak or mixed curves, or effect the other way; inactive = flat fitted curve, though single readings scatter.

Assay: cAMP Responsive Elements (CRE) small molecule agonists, cell-based qHTS assay: qHTS cell viability counter screen (AID 2060914); also: nearly all actives have a fitted effect of over 50% in size
Conditions: CRE-bla HEK293T viability, CellTiter-Glo luminescence, 5 h; series mostly up to 92.4 µM; activity change, negative = cytotoxicity: at the top concentration
Method in brief: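 Cytotoxicity was measured as ATP luminescence (CellTiter-Glo, 30 min at room temperature) in the same wells as the CRE-bla FRET read-out. HEK293T CRE-bla cells had 3 h compound exposure at 37C/5% CO2.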
% is scaled to controls: 0 for no effect and ±100 for the full control effect.

Q: Which “activity change, negative = cytotoxicity” value does the source give for `CCOC(OCC)C(=O)c1ccccc1` here?
A: -1.36% (inactive)

Q: Which “activity change, negative = cytotoxicity” value does the source give for `NC(=O)CCCCC(N)=O` here?
A: 10.1% (inactive)

Q: For `CC1=CC(C)C(C=O)C(C)C1` (configuration not stated), which “activity change, negative = cytotoxicity” value is on record?
A: 10.5% (inactive)

Q: With `[O]=[Zr]` as the molecule, how does the “activity change, negative = cytotoxicity” value read?
A: 12.4% (inactive)

Q: Which “activity change, negative = cytotoxicity” value does the source give for `COc1cc(C)cc(O)c1` here?
A: -0.615% (inactive)

Q: Which “activity change, negative = cytotoxicity” value does the source give for `O=C(O)CSCC(=O)NC1CCSC1=O` (configuration not stated) here?
A: 1.31% [at 42.5 µM] (inactive)

Q: For `CSc1c(Cl)c(Cl)c(Cl)c(Cl)c1Cl`, which “activity change, negative = cytotoxicity” value is on record?
A: -3.82% (inactive)

Q: For `Cc1onc(-c2ccccc2)c1C(=O)Cl`, which “activity change, negative = cytotoxicity” value is on record?
A: 11.4% [at 42.5 µM] (inactive)

Q: For `CC1=CP(=O)(c2ccccc2)CC1` (configuration not stated), which “activity change, negative = cytotoxicity” value is on record?
A: 3.55% (inactive)

Q: Which “activity change, negative = cytotoxicity” value does the source give for `COS(=O)(=O)O` here?
A: -2.09% (inactive)

Q: With `CO` as the molecule, how does the “activity change, negative = cytotoxicity” value read?
A: -23% (inactive)

Q: Which “activity change, negative = cytotoxicity” value does the source give for `C=C(C)C(=O)OCCCCCCCCCC` here?
A: 1.13% (inactive)

Q: Which “activity change, negative = cytotoxicity” value does the source give for `Nc1ccc(Cl)cc1[N+](=O)[O-]` here?
A: 15.7% (inactive)

Q: Which “activity change, negative = cytotoxicity” value does the source give for `CCN1C=CN(C)C1C` (configuration not stated) here?
A: -8.49% (inactive)

Q: For `Nc1cc(S(=O)(=O)O)ccc1S(=O)(=O)O`, which “activity change, negative = cytotoxicity” value is on record?
A: -9.77% (inactive)

Q: With `O=C(O)CCCC(=O)O` as the molecule, how does the Potency read?
A: inactive

Q: Which “activity change, negative = cytotoxicity” value does the source give for `Nc1ncn([C@H]2C[C@H](O)[C@@H](CO)O2)c(=O)n1` here?
A: 6.73% [at 42.5 µM] (inactive)

Q: Which “activity change, negative = cytotoxicity” value does the source give for `CCCCCCNC(=O)n1cc(F)c(=O)[nH]c1=O` here?
A: -7.25% [at 42.5 µM] (inactive)

Q: Which “activity change, negative = cytotoxicity” value does the source give for `CC/C=C\CCOC(=O)C(C)C` here?
A: 1.65% (inactive)

Q: Which activity change, negative = cytotoxicity does the source give for `CCCC(=O)O[C@]1(C(=O)COC(=O)CC)CC[C@H]2[C@@H]3CCC4=CC(=O)CC[C@]4(C)[C@H]3[C@@H](O)C[C@@]21C` here?
A: -7.63% [at 18.9 µM] (inactive)

Q: Which Potency does the source give for `N[C@@H](Cc1c[nH]c2ccccc12)C(=O)O` here?
A: inactive

Q: With `CCCCCCC1CCC(=O)O1` (configuration not stated) as the molecule, how does the “activity change, negative = cytotoxicity” value read?
A: -7.94% (inactive)

Q: With `Cc1ccc(O)c(N)c1` as the molecule, how does the “activity change, negative = cytotoxicity” value read?
A: 0.5% (inactive)

Q: For `NS(=O)(=O)c1cc2c(cc1Cl)NC(C1CC3C=CC1C3)NS2(=O)=O` (configuration not stated), which “activity change, negative = cytotoxicity” value is on record?
A: -1.72% [at 42.5 µM] (inactive)

Q: With `Cc1ncc(CO)c(C=O)c1O` as the molecule, how does the “activity change, negative = cytotoxicity” value read?
A: 2.08% [at 42.5 µM] (inactive)

Q: For `CCC1(C)CC(=O)NC1=O` (configuration not stated), which “activity change, negative = cytotoxicity” value is on record?
A: -2.61% [at 42.5 µM] (inactive)

Q: With `Cc1cc(C(C)(C)C)c(O)c(C)c1CC1=NCCN1` as the molecule, how does the “activity change, negative = cytotoxicity” value read?
A: -0.41% [at 42.5 µM] (inactive)
